# Compounds with a hit are over-represented: about 4.5% of the library has one in this group of screens.
# 697 NFkB inh: lowers PMA/ionomycin-induced NF-kB signal in 697 B cells; 697 B-cell NF-kB luciferase reporter, 16 h; inhibition, % at 4 µM; 330,000 tested, 0.33% active; AID 435022; in the data active = inhibition above about 35%
# Gli-Sufu antag: Gli-Sufu pathway antagonism; AID 588413; inhibition, % at 5 µM; 340,000 tested, 0.74% active; Sufu-KO-LIGHT fibroblasts, Gli luciferase reporter luminescence;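 active = inhibition above about 55%, limit read from the data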;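 also: 0% = DMSO-treated cells and 100% = wells with medium but no cells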
# Jurkat NFkB inh: inhibitors of the PMA/ionomycin-induced NF-kB reporter in Jurkat cells | PMA/ionomycin-induced NF-kB luciferase reporter, luminescence | inhibition, % at 4 µM | 330,000 tested, 0.53% active | AID 435003; in the data active = inhibition above about 50%
# CSC inhib: cancer stem cell inhibition; cancer stem cell-like cells viability, luminescence; inhibition, % at 7.5 µM; 300,000 tested, 1.1% active; AID 2717; in the data active = inhibition above about 75%; tested in HMLE shEcad cells
# aSyn 5UTR inh: MLPCN primary screen, SNCA 5' untranslated region; inhibition, % (tested at 7.5 µM); 300,000 tested, 0.82% active; alpha-synuclein 5'UTR reporter, inhibitor activity; in the data active = inhibition above about 60%;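 also: H4 neuroglioblastoma cells stably carrying SNCA 5'UTR luciferase fusion; 0% = DMSO wells and 100% = positive control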
# Mdm2 MdmX PPI: human Mdm2/MdmX binding inhibition; SaOS-2 split-luciferase Mdm2/MdmX complementation, luminescence; inhibition, % at 8 µM; AID 485346; 330,000 tested, 3% active;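 active = inhibition of at least 50% at 8 µM in the primary screen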
# Mdm2 MdmX conf: human Mdm2/MdmX binding inhibition, confirmed | 10,000 tested, 55% active | AID 489028 | luminescent assay | inhibition, % at 8 µM | shares compounds with Mdm2 MdmX PPI; in the data active = inhibition above about 40%
# FLuc counter: counter-screen for Mdm2/MdmX inhibitors: full-length luciferase; shares compounds with Mdm2 MdmX PPI; SaOS-2 full-length luciferase counterscreen, luminescence; inhibition, % at 8 µM; 6,200 tested, 77% active;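 active = mean inhibition at 8 µM reaching about 37%, which flags the compound as non-specific, limit read from the data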;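 also: p53-null SaOS-2 cells with luciferase driven by a doxycycline-inducible promoter; compound on cells about two nights before reading with doxycycline added after day one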
# Active calls of the source: *; · = no result shown.
SMILES,697 NFkB inh,Gli-Sufu antag,Jurkat NFkB inh,CSC inhib,aSyn 5UTR inh,Mdm2 MdmX PPI,Mdm2 MdmX conf,FLuc counter
CCCCn1c(N)c(N(Cc2ccccc2OC)C(=O)COc2ccc(F)cc2Cl)c(=O)[nH]c1=O,10,-8,18,0,-8,5,·,·
O=c1[nH]c(Sc2ccc([N+](=O)[O-])cc2[N+](=O)[O-])nc2ccccc12,-11,12,-8,61,-31,-36,·,·
Cn1c(-c2cccc(OCc3ccccc3)c2)nc2c1c(=O)[nH]c(=O)n2Cc1ccccc1,5,-1,-6,6,·,85*,38,·
FC(F)(F)Sc1ccc(NC(=S)NCc2ccccc2)cc1,-9,2,4,54,-2,79*,-2,·
CCN(CC)c1ccc(N)cc1,-5,61*,12,23,·,80*,15,·
CCSc1nnc(NC(=O)C(NC(=O)c2ccc(Cl)cc2)C(C)C)s1 (stereo not drawn),-11,4,6,·,7,1,·,·
CCOCCCNC(=O)/C(C#N)=C/c1ccc(Cl)c([N+](=O)[O-])c1,-3,-2,3,67,-23,73*,2,·
COc1ccc(CN2C(=O)c3ccccc3C(/C=N/OCc3ccc(Cl)cc3)C2=O)cc1 (stereo not drawn),3,2,-1,·,10,67*,14,·
COc1cc(CN(C(=O)c2cccs2)C2CCS(=O)(=O)C2)cc(OC)c1OC (stereo not drawn),11,0,2,·,-6,9,·,·
COc1ccc(CCNc2ccc(C(=O)O)cc2[N+](=O)[O-])cc1OC,-15,7,6,-10,5,-10,·,·
COc1ccccc1-c1cc(C(=O)N/N=C/c2ccc(C)s2)c2ccccc2n1,-69,-15,6,-11,41,71*,5,·
N/C(=N\OC(=O)Cc1cccs1)c1ccc([N+](=O)[O-])cc1,-6,-18,-26,-9,-49,-7,·,·
COc1cccc(/C=N/Nc2nc(Nc3ccc([N+](=O)[O-])cc3)nc(N3CCCC3)n2)c1O,18,24,45,·,65*,96*,89*,39*
CN(C)CCNC=C(C(=O)Nc1ccc(Cl)cc1Cl)C(=O)Nc1ccc(Cl)cc1Cl,6,-10,14,78*,45,76*,39,·
CN(C)S(=O)(=O)c1ccc(C(=O)NCc2nnc(SCC(=O)c3ccccc3)o2)cc1,-16,-4,3,11,16,21,·,·
CCOc1cc(N2CCOCC2)c(OCC)cc1NS(=O)(=O)c1cc(NC(C)=O)ccc1OC,-7,-6,3,-17,9,5,·,·
CNC(=O)c1c(NC(=O)c2cc(-c3cc(C)c(C)cc3O)n[nH]2)sc2c1CCCC2,6,6,-2,15,-33,50*,-3,·
NS(=O)(=O)c1ccc2nc(NC(=O)c3ccc4ncsc4c3)sc2c1,-5,10,-6,5,-33,-9,·,·
Cc1cc(C)n(CC(=O)N2CCCC(C(=O)c3cccc(OC(C)C)c3)C2)n1 (stereo not drawn),1,15,-26,7,-2,11,·,·
COc1ccc(-c2nc(-c3ccc(NC(=O)c4ccc(Br)o4)cc3)no2)cc1OC,-40,-17,-62,79*,-136,78*,-21,·
CC1Cc2ccccc2N1c1ncnc(N)c1[N+](=O)[O-] (stereo not drawn),12,-12,35,-9,69*,91*,93*,54*
O=C(Nc1ccc([N+](=O)[O-])cc1)c1ccccc1,-69,-47,-58,10,-122,-63,·,·
Cc1ccc(NC(=O)c2csc(-c3ccccc3)c2C)cc1,·,-141,·,·,·,·,·,·
Cc1ccn2c(NC3CCCC3)c(-c3ccccn3)nc2c1,-49,12,-18,62,-47,74*,43*,43*
COc1ccc(C(=O)NC(=S)Nc2ccc3oc(=O)ccc3c2)cc1,-20,-4,8,·,13,73*,24,84*
COc1ccc(NC(=O)c2nc(C)c(C3(C)CC(c4cccnc4)=NO3)s2)cc1 (stereo not drawn),-68,43,47,6,-8,60*,59*,66*

# Assay outcomes as filed in PubChem.
